CYP2C19 inhib – inhibitors of human CYP2C19; inhibition, % at 5 µM; CYP2C19 Supersomes, luciferin-H EGE luminescence, 30 min; AID 778; P33261; 96,000 compounds, 21% hits;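 active = CYP2C19 inhibition above a set limit at 5 µM in the primary screen, cut at about 50% in these data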
Target sequence (P33261 whole entry, looked up): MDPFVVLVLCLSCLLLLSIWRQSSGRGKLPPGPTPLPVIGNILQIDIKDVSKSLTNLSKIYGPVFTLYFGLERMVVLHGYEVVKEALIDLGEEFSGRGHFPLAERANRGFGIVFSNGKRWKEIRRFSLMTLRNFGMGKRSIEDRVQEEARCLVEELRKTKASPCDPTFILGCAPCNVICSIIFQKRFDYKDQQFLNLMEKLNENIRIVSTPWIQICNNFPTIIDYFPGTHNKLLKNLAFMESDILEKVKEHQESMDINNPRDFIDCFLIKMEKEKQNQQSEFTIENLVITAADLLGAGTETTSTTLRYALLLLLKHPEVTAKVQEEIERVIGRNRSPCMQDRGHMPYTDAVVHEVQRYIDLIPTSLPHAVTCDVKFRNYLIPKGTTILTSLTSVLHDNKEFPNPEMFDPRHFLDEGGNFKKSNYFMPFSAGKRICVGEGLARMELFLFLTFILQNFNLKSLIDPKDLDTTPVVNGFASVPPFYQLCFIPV
CYP2C19 act – activators of human cytochrome P450 2C19. activation factor at 5 µM. P33261. recombinant CYP2C19, luciferin-H EGE luminescence; hits give high values; 0 = fully inhibited enzyme, 1 = untreated enzyme. 96,000 tested, under 10 active;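 active = activation factor of at least 2 at 5 µM in the primary screen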
CYP2C9 inh – human CYP2C9 inhibition | CYP2C9 Supersomes, luciferin-H conversion, luminescence | inhibition, % at 5 µM | 96,000 compounds, 20% hits;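 active = blocking of liver enzyme CYP2C9 beyond about 50% at 5 µM, limit read from the data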
CYP2C9 act – CYP2C9 (human) activation. P11712. recombinant CYP2C9, luciferin-H conversion, luminescence; hits give high values; factor 1 = untreated enzyme, 0 = blocked. activation factor at 5 µM. 96,000 compounds, 1.4% hits;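 active = activation factor of 2 or more for CYP2C9 at a 5 µM dose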
Mac1 fbg inh – CD11b/CD18-fibrinogen binding inhibition. P05107+P11215. K562 CD11b/CD18 adhesion to fibrinogen, ATPlite luminescence; Mn2+ added to activate the integrin. inhibition, % at 10 µM. 93,000 compounds, 0.54% hits. AID 1497;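 active = primary inhibition of 50% or more at 10 µM, then 40% or more on retest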
CD11b adhes enh – CD11b/CD18-fibrinogen binding enhancement. K562 CD11b/CD18 adhesion to fibrinogen, ATPlite luminescence. 93,000 compounds, 0.07% hits. activation, % at 10 µM. P05107+P11215;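 active = 10 µM primary screen giving 50% or more activity, confirmed by 40% or more on retest at that dose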
Each line names hits and unclear results; the compound was inactive in the other large screens. In the library only some 28% were active in any assay of this set; here they are far more common.

CC1(C)CC(=O)C=C(OC(=O)c2ccc(Cl)cc2)C1	CYP2C9 inh 53
CCCN1CCN(CCCNC(=O)CCNC(=O)Cn2ccc3ccccc3c2=O)CC1	none
CCN1CCN(C(=S)c2ccc(OCC(=O)N3CCOCC3)cc2)CC1	none
COc1ccc(CCc2nc(C)ccc2O)cc1	CYP2C19 inhib 83, CYP2C9 inh 66
Cc1nc2c(-c3ccc(F)cc3)c(C)nn2c(C)c1CCC(=O)N1CCC(Cc2ccccc2)CC1	CYP2C9 inh 51
O=C(NC1CCCCCC1)c1cccc(N2CCCC2=O)c1	CYP2C19 inhib 57
O=C(/C=C/c1ccccc1Cl)c1cccnc1	CYP2C19 inhib 54
N#Cc1cn(CC(=O)NCc2cccnc2)c2ccccc12	CYP2C19 inhib 80, CYP2C9 inh 63
COC(=O)C1=C(C)NC(C)=C(C(=O)OC)C1c1cn(-c2ccccc2)nc1-c1ccco1	CYP2C9 inh 83
CCc1ccc(NC(=O)N(CCN(C)C)C(C)c2cccnc2)cc1 (stereo not drawn)	none
Cc1c(C)n(C(=O)CSc2nc3ccccc3[nH]2)c2ccccc12	CYP2C19 inhib 95, CYP2C9 inh 94
CCn1c(=O)n(CC(=O)NCc2ccccc2OC)c(=O)c2ccccc21	CYP2C19 inhib 54
O=C(Nc1ccccc1)c1ccc(NC2CCCCC2)c(S(=O)(=O)N2CCOCC2)c1	CYP2C19 inhib 83, CYP2C9 inh 82
Cc1[nH]nc2c1C1(CCC3(CC1)OCCO3)C(C#N)=C(N)O2	none
Cc1cccc(C2CC(c3ccccc3)Nc3ncnn32)c1 (stereo not drawn)	CYP2C19 inhib 98.0, CYP2C9 inh 61.1
O=C(Nc1ccc(Oc2cccc3ccccc23)cc1)c1ccco1	none
CCCNC(=O)COC(=O)CCC(=O)c1ccc(F)cc1	none
O=C(Nc1ccncc1)C1CCCN(S(=O)(=O)c2cccc3cccnc23)C1 (stereo not drawn)	CYP2C19 inhib 98.7, CYP2C9 inh 94.2
Clc1ccc(SCCCCn2ccnc2)cc1	CYP2C19 inhib 100, CYP2C9 inh 100
COCCCNc1cc(C)nc2ccccc12	none (no result: Mac1 fbg inh, CD11b adhes enh)
N#C/C(=C\c1cn(Cc2ccccc2C#N)c2ccccc12)C(=O)NCc1cccs1	CYP2C9 inh 60
COc1ccc(-c2nc3ccccc3c(=O)n2CCOc2cccc(C)c2C)cc1	none (no result: CYP2C19 inhib, CYP2C19 act, CYP2C9 inh, CYP2C9 act)
CCS(=O)(=O)N1CCCC(C(=O)NC2CCCC2)C1 (stereo not drawn)	none
CCC1CCCCN1C(=O)COC(=O)c1ccc(S(=O)(=O)N2CCOCC2)cc1 (stereo not drawn)	none
O=C(OCc1ccccc1)c1ccc2c(c1)-c1ccccc1C2=O	CYP2C9 inh 55
O=C(c1ccco1)n1nc(-c2ccccc2)nc1NCc1ccco1	none
Cc1cc(C)c(C#N)c(SCCS(=O)(=O)c2ccc(C(C)(C)C)cc2)n1	CYP2C19 inhib 70, CYP2C9 inh 89
CCn1c(SCCC#N)nnc1-c1ccncc1	none
Cc1ccc(C(=O)CSC2=C(C#N)C(c3ccco3)C3=C(CC(C)(C)CC3=O)N2)cc1 (stereo not drawn)	CYP2C19 inhib 88, CYP2C9 inh 88
COc1cccc(C(=O)O/N=C(\N)c2ccncc2)c1OC	none (no result: CYP2C19 inhib, CYP2C19 act, CYP2C9 inh, CYP2C9 act)
CC1(C)Cc2c(C#N)c(OCC(=O)c3ccc(Cl)cc3)nc(-c3ccco3)c2CO1	CYP2C19 inhib 59
COc1ccc(S(=O)(=O)N2CCSC2c2ccc(OC)c(OC)c2)cc1 (stereo not drawn)	CYP2C19 inhib 63, CYP2C9 act 2
Cc1ccc(CN2C(=O)CCC2C(=O)NCc2cccnc2)cc1 (stereo not drawn)	none (no result: Mac1 fbg inh, CD11b adhes enh)
COc1ccccc1OCC(=O)N/N=C1/SCC(=O)N1Cc1ccccc1	none (no result: Mac1 fbg inh, CD11b adhes enh)
Cc1cc(C)cc(NC(=S)NCc2cccn2C)c1	CYP2C9 act 2.1 (no result: Mac1 fbg inh, CD11b adhes enh)
O=S(=O)(Nc1ccc2c(c1)OCCO2)c1ccc2oc3ccccc3c2c1	CYP2C19 inhib 100, CYP2C9 inh 98
COCCn1c(C)cc(C(=O)CSc2nncn2-c2ccccc2)c1C	CYP2C19 inhib 57
O=C1CC(SCCO)C(=O)N1c1ccc(Oc2ccccc2)cc1 (stereo not drawn)	none
O=C(c1csc2c1CCCC2)N1CCCCC1	CYP2C19 inhib 52
COc1ccc(-c2nnn(CC(=O)NC3CCCc4ccccc43)n2)cc1OC (stereo not drawn)	CYP2C19 inhib 64
CCN(Cc1ccccc1)Cc1cccc([N+](=O)[O-])c1	none
COc1ccc(-c2coc3cc4oc(=O)cc(-c5ccccc5)c4cc23)cc1F	none (no result: CYP2C19 inhib, CYP2C19 act, CYP2C9 inh, CYP2C9 act)
CCCCOc1ccc(C(=O)N2CCCCCC2)cc1	none
CC(=O)c1ccc(N2CCN(C(=O)CCCn3c(=S)[nH]c4cc5c(cc4c3=O)OCO5)CC2)cc1	none

Screening data from PubChem.
